Hits are enriched below; roughly 19% of the tested compounds scored in any of these assays.
TDP1 cell CPT – qHTS for Inhibitors of human tyrosyl-DNA phosphodiesterase 1 (TDP1): qHTS in cells in presence of CPT; chicken DT40 Tdp1-/-;hTDP1 cells + 20 nM CPT, ATP luminescence, 48 h; Potency, µM (series often up to 46.2 µM), for the others: at the top dose activity change, negative = growth inhibition, hits mostly inhibitors; 420,000 compounds, 12% hits; also: potency is read from the fitted curve at half-maximal effect; nearly all actives have a fitted effect of over 55% in size
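Chicken DT40 Tdp1-/- cells stably complemented with human TDP1 were seeded at 400 cells/well in medium containing 20 nM camptothecin, exposed to pin-transferred compounds, and grown at 37 °C for at least 48 hr. Viability was read as ATP luminescence.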
IL-1B inflam inh – qHTS for Inhibitors of Inflammasome Signaling: IL-1-beta AlphaLISA Primary Screen | THP-1 LPS/ATP IL-1B secretion, AlphaLISA, 16 h; stronger effect = lower value | 360,000 compounds, 4.7% hits | activity change, % at 57.5 µM; in the data active = activity change below about -50%; inconclusive = mostly about -30% to -49%
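THP-1 cells pretreated 1 hr with compounds (up to 57.5 uM final), then stimulated with LPS (250 ng/mL final) plus ATP (1.25 mM final); secreted IL-1B measured by AlphaLISA after 16 hr, decreased signal indicating inhibition.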
HT1080 IDH1KD tx – qHTS for induction of synthetic lethality in tumor cells producing 2HG: qHTS for the HT-1080-IDH1KD cell line; 360,000 compounds, 2% hits; Potency, µM (series often up to 46.1 µM), without a hit: top-dose activity, negative = toxicity, most hits filed as cytotoxic; HT-1080 IDH1 knockdown viability, ATP luminescence, 48 h;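 also: potency is read from the fitted curve at half-maximal effect; 0% = DMSO wells and -100% = cell-free medium wells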
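Using the IDH1-knockdown HT-1080 line run in the same batch and compound series as the NT line, viability after 48 h at 37 °C was determined by CellTiter-Glo luminescence and expressed as % activity.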
TDP1 cell noCPT – qHTS for Inhibitors of human tyrosyl-DNA phosphodiesterase 1 (TDP1): qHTS in cells in absence of CPT; DT40 Tdp1-/- hTDP1 cells, no CPT, ATP luminescence, 48 h; AID 686978, 2013; 420,000 compounds, 15% hits; Potency, µM (titrated, usually from 46.2 µM), for the others: top-dose activity change, negative = growth inhibition, hits mostly inhibitors; also: potency is read from the fitted curve at half-maximal effect; nearly all actives have a fitted effect of over 55% in size
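No-CPT arm: Tdp1-/-;hTDP1 DT40 cells (400/well) plus compounds, incubated ≥48 hr at 37 °C. Readout CellTiter-Glo luminescence.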
HT1080NT lethal – qHTS for induction of synthetic lethality in tumor cells producing 2HG: qHTS for the HT-1080-NT fibrosarcoma cell line; Potency, µM (top dose mostly 46.1 µM), without a hit: top-dose activity, negative = less viability, hits mostly cytotoxic; HT-1080-NT fibrosarcoma viability, CellTiter-Glo ATP luminescence, 48 h; 360,000 compounds, 1.6% hits;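 also: NT is the 2HG producing partner of a matched IDH1 knockdown line; potency is read from the fitted curve at half-maximal effect; 0% = DMSO-treated cells and -100% = media-only wells without cells; nearly all actives have a fitted effect of over 55% in size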
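750 cells/well, RPMI + 5% FBS; 2 h settle, compound pin-transfer, 48 h at 37 degrees C. CellTiter-Glo 10 min RT, luminescence. Normalized to DMSO and media-only wells.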
* = called active by the depositor; ? = inconclusive; nt = no result given; [ ] = dose if it differs, or a comment. Unless noted, calls follow the shape of the dose curve; as a rule, active = well fitted curve in the direction sought with a large enough effect; inconclusive = small, poorly fitted or top-dose-only effect, or another doubt; inactive = no such curve, though single readings can be large; an effect the other way counts as inactive or inconclusive. Unless noted, % is scaled to controls: 0 for no effect and ±100 for the full control effect.

SMILES | TDP1 cell CPT | IL-1B inflam inh | HT1080 IDH1KD tx | TDP1 cell noCPT | HT1080NT lethal
COc1ccc(C)cc1NC(=O)NCCn1nnc2cc(S(=O)(=O)N(C)C)ccc21 | ? | nt | nt | -27.2% | nt
COc1ccc(-c2cc(C(=O)N3CCOCC3)c3ccccc3n2)cc1OC | -10.9% | 0.2 | -16.4% | -26.2% | -9.1%
COc1ccc(C(=O)NCCN2Cc3ccccc3OC(c3ccsc3)C2)c(OC)n1 (centres undefined) | -13.1%[9.04 µM] | nt | nt | -16.0% | nt
COc1ccc(-n2nc3ccc(N)cc3n2)cc1 | 16.4µM* | 38.9 | -3.7% | ? | -2.1%
Cc1cc(C(=O)OCC(=O)NC(=O)C2CCCCC2)ccc1[N+](=O)[O-] | -4.1% | nt | nt | 6.9% | nt
CCN1CSC(=S)N(Cc2ccccc2)C1 | 2.59µM* | -100.2* | 1.0% | 4.61µM* | -9.1%
CC1(C)Cc2cccc(OCC(=O)Nc3cc(C(F)(F)F)ccc3N3CCOCC3)c2O1 | ? | -23.9 | -1.0% | ? | 12.5%
CCCCC(=O)OC1CCC2C3CCc4cc(O)ccc4C3CCC12C (centres undefined) | ? | 1.2 | ? | 18.4µM* | ?
CN1CCn2cnc(C(=O)NCCCCCNC(=O)OC(C)(C)C)c2C1=O | 0.3% | -2.2 | -3.3% | 4.9% | -2.6%
COc1ccc(OC)c(CC(NC(C)=O)C(=O)NC2CCN(S(=O)(=O)c3ccc(NC(C)=O)cc3)CC2)c1 (centres undefined) | -5.8% | 5.9 | 6.7% | 11.1% | 7.7%
CCOc1ccc(CN2CCN(Cc3[nH]c4ccc(OC)cc4c3C)CC2CCO)cc1 (centres undefined) | ? | -66.5* | ? | ? | ?
Cc1ccc(CN2CCN(Cc3cc(=O)c4ccccc4[nH]3)CC2CCO)o1 (centres undefined) | 0.5% | -3.0 | 8.1% | 17.1% | 9.3%
Cc1cc(C)n2c(nc3ccccc32)c1C(=O)NCc1ccccc1 | -0.2% | -0.6 | 11.5% | -2.5% | 0.7%
O=CN1CCN(S(=O)(=O)c2ccc(S(=O)(=O)NC3CCCCC3)cc2)CC1 | 0.5% | 2.3 | 1.4% | -7.8% | -10.6%
O=C1N/C(=N/O)S/C1=C/c1cccc([N+](=O)[O-])c1 | 9.7% | -15.0 | -22.6% | -5.1% | -20.7%
CCc1ccc(Nc2cc(C(=O)NCCCN(C)c3ccccc3)c3ccccc3n2)cc1 | ? | nt | nt | 13µM* | nt
O=C(c1ccc(CS(=O)(=O)c2c(Cl)cccc2Cl)o1)N1CCN(c2ccccc2)CC1 | ? | nt | nt | 14.6µM* | nt
CCCCCC(=O)Nc1nc2ccccc2[nH]1 | 9.2µM* | 12.8 | ? | 8.2µM* | ?
COC(=O)c1sc2cccc(F)c2c1S(=O)(=O)Nc1cc(OC)cc(OC)c1 | 6.3% | nt | nt | 3.7% | nt
COc1ccc(OCc2nc(C#N)c(NCCCn3ccnc3)o2)cc1 | 0.3% | 13.2 | 9.7% | -7.0% | 16.4%
Cc1cc(C(=O)NCCCC(=O)O)c(C)o1 | -3.5% | -1.9 | 1.2% | 15.6% | 0.0%
Cc1ccc(S(=O)(=O)N(C)Cc2ccccc2)cc1C(=O)N1CCCCC1 | 14.6µM* | 0.2 | -14.3% | ? | -19.0%
CCc1nc(N)nc(N)c1-c1ccc(Cl)c(N=[N+]=[N-])c1 | 5.17µM* | -3.1 | 2.91µM* | 1.84µM* | ?
Cc1sc2ncnc(N3CCC(C(=O)Nc4ccc(S(N)(=O)=O)cc4)CC3)c2c1C | ? | -7.7 | -1.3% | 14.6µM* | -18.7%
COc1ccccc1N1CCN(C(=O)c2cc(C)oc2C)CC1 | -13.8% | 2.5 | -5.0% | ? | 2.5%
SMILES | TDP1 cell CPT | IL-1B inflam inh | HT1080 IDH1KD tx | TDP1 cell noCPT | HT1080NT lethal
COc1ccc(NS(=O)(=O)c2cccc(-c3nnc(-c4ccccc4)o3)c2)cc1 | ? | -2.1 | 4.8% | ? | -3.7%
Cc1cccc(-c2nc(CN3CCCC(C(=O)NC4CCC(C)CC4)C3)c(C)o2)c1 (centres undefined) | ? | 1.3 | -24.5% | 18.4µM* | -26.4%
CCOC(=O)[C@@H]1[C@H]2COc3ccc(Br)cc3[C@@H]2N2C(=O)N(c3ccc(C(F)(F)F)cc3)C(=O)[C@@]12C | 20.6µM* | 12.8 | -2.0% | 23.1µM* | 2.6%
Cc1nn(C)c(Nc2ccc(Br)cc2)c1Br | 14.6µM* | -54.6* | ? | 18.4µM* | -29.7%
CC(=O)Nc1ccc(/C=N/NC(=O)c2cc(-c3ccco3)nc3ccccc23)cc1 | -24.0% | 30.2 | -7.6% | ? | -9.7%
CCCOc1ccc(C2NC(=S)NC(c3ccccc3)=C2C(=O)Nc2ccc(C)cc2)cc1OC (centres undefined) | ? | -19.5 | -2.3% | ? | 1.7%
O=C(CN(C(=O)CSc1nc2ccccc2o1)c1ccccc1F)NC1CCCCC1 | ? | -15.3 | 1.0% | -16.6% | 2.1%
CCCCCn1c(CNC(=O)c2cccs2)nc2ccccc21 | ? | -53.8* | 8.4%[9.24 µM] | ? | 12.6µM*
Cc1cc(=O)n2[nH]c(Nc3cccc(Cl)c3)nc2n1 | 3.2% | 0.0 | -8.7% | -21.2% | 0.3%
O=S(=O)(c1cc(Br)c(Br)s1)N1CCN(c2ccccc2)CC1 | -23.3% | nt | nt | -25.7% | nt
O=C(Cc1cccs1)Nc1cccc(-c2nc3cc4ccccc4cc3[nH]2)c1 | 25.9µM* | -97.1* | ? | 13µM* | 23.1µM*
CCn1cc(CN2CCCC(CNC(=O)COc3ccccc3OC)C2)c(C)n1 (centres undefined) | 2.1% | 13.2 | 9.5% | 22.0% | -1.9%
COc1cc(Cn2c(=O)c3c(OC)c(C)cnc3n(C)c2=O)cc(OC)c1 | -16.2% | 15.4 | -3.9% | ? | -1.1%
CCCCn1nc(C(=O)Nc2ccccc2N2CCCC2)c2ccccc2c1=O | ? | -9.2 | -0.5% | ? | 1.9%
CC(C)(C)c1ccc(S(=O)(=O)/N=C2\C=C(NS(=O)(=O)c3ccccc3)C(=O)c3ccccc32)cc1 | 20.6µM* | 19.4 | 16.4µM* | 20.6µM* | 23.1µM*
